Screens: PubChem BioAssay, National Center for Advancing Translational Sciences (NCATS)
Shiga toxin inh: blocks Shiga toxin action in Vero cells; Vero cells, Shiga toxin protein synthesis inhibition reporter; 290,000 compounds, 9.2% hits; inhibition, % at 38.7 µM; AID 2315; in the data active = inhibition mostly above about 28%, no sharp cut-off; inactive = mostly below about 43%
NS1 function inh: blocks influenza NS1 protein function | Potency, µM (series often up to 46.1 µM) | 270,000 compounds, 0.4% hits; calls by dose curve; also: actives are rising curves; nearly all actives have a fitted effect of over 50% in size
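Recovery from NS1-induced slow growth read by OD600 in budding yeast switched to galactose assay medium (pH 6.0, -URA) at 1:100 dilution. Compound 23 nl per well; the matching strain lacking NS1 serves as control.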
Sm TGR inh: blocks Schistosoma mansoni thioredoxin glutathione reductase; purified TGR, DTNB reduction, TNB absorbance 405 nm; Potency, µM (highest dose often 114 µM), usual class: inhibitors; 360,000 compounds, 3% hits; AID 485364; also: nearly all actives have a fitted effect of over 60% in size
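Kinetic colorimetric format: TGR-catalysed, NADPH-driven DTNB reduction monitored via TNB absorbance. Enzyme dispensed at 20 nM; compound exposure 15 min at room temperature before reaction start.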
Pf growth 96h: inhibits malaria parasite growth, 96 h | P. falciparum luciferase reporter growth, 96 h | Potency, µM (series often up to 28.7 µM), most hits filed as inhibitors | 320,000 compounds, 6.9% hits | AID 504834
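Erythrocytes infected with luciferase-expressing P. falciparum were dispensed at 2% hematocrit and 0.05% parasitemia (final), then incubated with compounds 96 hours at 37 C in 5% CO2. Luminescence after detection reagent addition reported growth.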
CHX counter: counter-screen hit for Shiga toxin inhibitors, cycloheximide; cell reporter, cycloheximide protein synthesis inhibition counterscreen; max response, %; 300,000 compounds, 12% hits; AID 2314; in the data active = max response mostly above about 13%, no sharp cut-off; inactive = mostly below about 14%; also: read at 38.3 µM for the half of the compounds with a filed dose
Pf growth 48h: inhibits P. falciparum growth in the first generation, 48 h; P. falciparum luciferase growth in erythrocytes, 48 h; Potency, µM (highest dose often 28.7 µM), actives largely listed as inhibitors; 310,000 compounds, 5.9% hits
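Parasite viability was followed by luminescence of a genomically integrated firefly luciferase. Cultures held 0.1% parasitemia at 2% hematocrit (final), incubated under 5% CO2 at 37 C.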
Hits are given with their value; – = inactive; ? = inconclusive; · = not tested or not shown; + = active, no number. Only some compounds are listed: those with a hit (about 21% of all), similar ones and a draw of the others. Unless noted, calls follow the shape of the dose curve; as a rule, active = well fitted curve in the direction sought with a large enough effect; inconclusive = small, poorly fitted or top-dose-only effect, or another doubt; inactive = no such curve, though single readings can be large; an effect the other way counts as inactive or inconclusive.

SMILES	Shiga toxin inh	NS1 function inh	Sm TGR inh	Pf growth 96h	CHX counter	Pf growth 48h
CC1CCCCC12NC(=O)N(CC(=O)NCc1ccco1)C2=O (configuration not stated)	·	·	–	–	·	–
CN1N=C(C(=O)N2CCc3c([nH]c4ccccc34)C2c2ccccc2Cl)CCC1=O (configuration not stated)	74.0	–	–	10.4µM	42.7	1.65µM
COc1ccc(-c2cc(C(=O)NCCCn3ccnc3)no2)cc1OC	–	–	–	·	–	–
CCOc1ccc(S(=O)(=O)Nc2cc(S(=O)(=O)N3CCOCC3)ccc2OC)cc1	·	·	–	–	·	–
CCOC(=O)c1oc2cccc(O)c2c1C	62.9	–	–	–	31.7	–
COc1ccc(N(C)S(=O)(=O)c2ccc3c(c2)CCN3C(=O)C2CC2)c(OC)c1	–	–	–	4.1µM	–	–
CCOc1cc(C2C(C(=O)c3ccccc3)=C(C(=O)OC)Nc3nnnn32)ccc1O (configuration not stated)	–	–	–	?	23	–
N=C1C(c2nc3ccccc3s2)=C(O)CN1Cc1ccco1	67	–	?	·	26	–
COC(=O)c1sc(N2C(=O)C(O)=C(C(=O)c3ccc(C)o3)C2c2cccs2)nc1C (configuration not stated)	–	–	?	?	–	?
Nc1ccc(-c2ccc3ccccc3n2)cc1	70.5	–	·	·	25.5	·
O=C(/C=C/c1cn(CC(O)CN2CCCCCC2)c2ccccc12)c1cccs1 (configuration not stated)	–	–	–	–	–	12µM
CCOC(=O)C1CCCNC1=O (configuration not stated)	–	–	–	–	–	–
Cc1ccc(C)c(Nc2ccc(C(=O)NCCc3ccccc3)cn2)c1	–	–	–	–	22	?
COc1cccc(-c2n[nH]c3c2CCC3)c1	–	·	–	–	21.6	?
CC(C)(C)c1ccc(C(=O)NC(=S)NNC(=O)COc2ccccc2)cc1	–	–	–	–	17	–
Cc1[nH]c(=S)c(C#N)c(C)c1CC(=O)c1ccc(Br)cc1	–	?	–	–	–	–
Cc1ccc(S(=O)(=O)NC(=O)NCCc2ccccc2)cc1	–	·	–	–	14.5	–
CCCCOC(=O)Nc1ccc(C)c(Cl)c1	57	–	–	?	33	–
Cn1nnnc1SCCNCc1ccc(OCc2ccccc2Cl)cc1	·	·	–	·	·	·
COc1cc(C(=O)OCC(=O)Nc2cc(C)on2)c([N+](=O)[O-])cc1OC	–	·	–	–	–	–
Cc1ccccc1NC(=O)CN1C(=O)CCn2nc(-c3cccn3C)cc21	·	·	–	·	·	·
CCN(c1ccc(Cl)cc1)S(=O)(=O)c1nnc(NC(=O)C2CCCCC2)s1	·	·	–	·	·	·
Cc1ccc(Nc2ccc(C(=O)NCCc3ccccc3)cn2)cc1	–	–	–	?	12	?
Cc1sc2ncnc(N3CCC(C(=O)Nc4ccc(Cl)c(Cl)c4)CC3)c2c1C	·	·	–	?	·	13µM
COc1cc(C(=O)N2CCN(C(=O)c3cc(-c4ccc(Br)cc4)n[nH]3)CC2)cc(OC)c1OC	–	–	–	–	–	?
SMILES	Shiga toxin inh	NS1 function inh	Sm TGR inh	Pf growth 96h	CHX counter	Pf growth 48h
COc1ccc(N(Cc2ccccc2)C(=O)c2nc(SC)ncc2Cl)cc1	·	·	–	·	·	·
C/C(=N\NC(=O)c1ccn(C)n1)c1cccc(NC(=O)c2ccncc2)c1	45	–	–	?	30	–
COC(=O)c1cnn(-c2ccc(C(=O)Nc3cc(OC)c(OC)c(OC)c3)cc2)c1N	·	·	–	·	·	·
COc1ccc(/C=N/N=C2\SC(CC(=O)O)C(=O)N2c2ccccc2)cc1 (configuration not stated)	–	–	–	1.7µM	–	–
COc1cccc(-n2cc(C(=O)Nc3cc(OC)c(OC)c(OC)c3)c3ccccc3c2=O)c1	·	·	–	·	·	·
CCCN(CCC)C(=O)CC(c1ccccc1)c1cc(Br)ccc1O (configuration not stated)	–	–	–	·	–	13.1µM
Cc1ccc(-c2ccc(SCC(=O)NCC3CCCO3)nn2)cc1 (configuration not stated)	–	·	–	–	–	–
CCn1c(-c2ccc(-c3ccccc3)cc2)c[nH]c1=S	–	–	–	4.7µM	–	·
CC(=O)N1N=C(c2ccc(Cl)cc2)CC1c1ccc([N+](=O)[O-])cc1 (configuration not stated)	–	–	–	–	–	–
CC(=O)c1ccc(NC(=O)[C@@H]2CCCN2C2=NS(=O)(=O)c3ccccc32)cc1	·	·	–	–	·	–
CCc1ccc(C(=O)c2c(N)c(-c3nc(-c4ccc5c(c4)OCO5)cs3)c3ccccn23)cc1	–	·	–	·	–	·
Cc1ccc(NC(=S)NCCC2=CCCCC2)cc1	89	·	–	?	34	–
O=C1c2ccccc2-c2onc3c(N4CCN(CCO)CC4)cc(N4CCN(C(=O)c5ccco5)CC4)c1c23	–	–	3.55µM	?	–	?
NC1=NC(c2cccnc2)n2c(nc3ccccc32)N1 (configuration not stated)	–	–	–	–	–	–
N#Cc1ccsc1NC(=O)c1ccc(Cl)c([N+](=O)[O-])c1	98.7	–	–	?	51.1	–
CC1CCCCN1C(=O)CSCC(=O)Nc1nc(-c2cccs2)cs1 (configuration not stated)	37	–	–	?	24	–
CN(C)N1C(N)=C(C#N)C(c2cccnc2)C2=C1CCCC2=O (configuration not stated)	–	–	?	13.1µM	–	–
COc1ccc(-n2c(N)c(C#N)c3ccc([N+](=O)[O-])cc3c2=O)cc1	+	–	–	–	–	–
Cc1cc(=O)oc2cc(OCC(=O)Nc3ccc4[nH]c(=O)[nH]c4c3)ccc12	·	·	–	–	·	–
Cc1ccc(C)c(NC(=S)/C(=C(\[O-])c2ccc(OC(F)F)cc2)[n+]2ccccc2)c1	–	·	–	?	–	?
Cc1ccc(N2C(=O)c3ccccc3NC2C(C)Cc2ccc3c(c2)OCO3)cc1 (configuration not stated)	48	–	–	?	18	?
O=C(CN1C(=O)NC2(CCCC2)C1=O)NNC(=O)c1ccccc1F	·	·	–	–	·	–
CCOC(=O)c1ccc(-c2ccc3[nH]c4ccccc4c(=O)c3c2)cc1F	–	–	?	5.22µM	–	?
COc1ccc(NC(=O)C2CCCN(C(=O)c3cnn(-c4ccc(F)cc4)c3-n3cccc3)C2)cc1 (configuration not stated)	·	·	–	·	·	·
N=c1n(CCN2CCCCC2)c2ccccc2n1CC(O)COc1ccccc1 (configuration not stated)	–	–	–	–	–	?
Cn1nnnc1SCC(=O)Nc1ccc2c(c1)OCCO2	81	–	–	–	33	–
CC(C)N1CCC(NC(=O)Nc2ccc3c(c2)OCO3)CC1	–	–	–	–	28.7	–
Cc1ccccc1NC(=O)c1ccc(CN(c2ccccc2)S(=O)(=O)c2ccccc2)cc1	–	–	–	–	–	?
Cc1ccc(S(=O)(=O)N(C)CCCC(=O)N2CCCCC2)cc1	·	–	–	–	–	–
CCN(CC)[C@@H](C)CN1c2ccccc2Sc2ccccc21	·	·	·	6.4µM	·	–
